How the values were obtained:
Conditions in all cases: concentration: 1 μM, replicates: in singlicate; n = 1
MKK7 = tested on: MKK7
MKNK1 = tested on: MKNK1
MKNK2 = tested on: MKNK2
MLCK = tested on: T1, MLCK
T1 construct: gene MYLK3

MLK1 = tested on: T2, MLK1
T2 construct: gene MAP3K9

MLK2 = tested on: MLK2
MLK3 = tested on: MLK3
MRCKA = tested on: MRCKA
MRCKB = tested on: T3, MRCKB
T3 construct: gene CDC42BPB

MST1R = tested on: MST1R
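Note: KINOMEscan kinase panel screen.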

| Structure (SMILES) | %Inh (MKK7) [%] | %Inh (MKNK1) [%] | %Inh (MKNK2) [%] | %Inh (MLCK) [%] | %Inh (MLK1) [%] | %Inh (MLK2) [%] | %Inh (MLK3) [%] | %Inh (MRCKA) [%] | %Inh (MRCKB) [%] | %Inh (MST1R) [%] |
| --- | --- | --- | --- | --- | --- | --- | --- | --- | --- | --- |
| Cc1ccc(NC(=O)c2ccnc(N3CCN(C)CC3)c2)cc1-c1ccc(C(=O)NCC2CC2)cc1 [GW775604] | 0 | 2 | 0 | 16 | 0 | 21 | 0 | 0 | 0 | 0 |
| [2H]C([2H])(c1cccc(C(F)(F)F)c1C)n1ccn2c(=O)nc(N3CCOCC3)cc12 [GSK2336394] | 14 | 3 | 6 | 3 | 0 | 0 | 21 | 23 | 0 | 33 |
| O=C(Nc1n[nH]c2cc(-c3cccc(F)c3)ccc12)C1CC1 [SB-735464] | 19 | 0 | 29 | 35 | 0 | 0 | 4 | 4 | 0 | 15 |
| Cc1cccc(Cn2ccn3c(=O)cc(N4CCOCC4)nc23)c1 [GSK2297542] | 0 | 0 | 3 | 0 | 18 | 0 | 18 | 0 | 6 | 39 |
| Cc1cccc(-c2nc(Nc3ccc4ncsc4c3)c3ccccc3n2)n1 [GW867588] | 0 | 16 | 0 | 0 | 7 | 20 | 1 | 2 | 33 | 0 |
| O=C(NOCC1CC1)c1ccc(F)c(F)c1Nc1ccc(I)cc1Cl | 0 | 0 | 0 | 0 | 0 | 0 | 0 | 0 | 0 | 0 |
| Fc1ccc(-c2ncn(CCCN3CCOCC3)c2-c2cccnc2)cc1 [SB-211743] | 8 | 0 | 0 | 0 | 0 | 39 | 17 | 0 | 19 | 0 |
| Cc1ccc(C(=O)NCC(N)=O)cc1-n1c(C)cc(OCc2ccc(F)cc2F)c(Br)c1=O | 0 | 0 | 0 | 0 | 25 | 19 | 22 | 3 | 12 | 29 |

— publication PMC5540273 (PLoS ONE, 2017)
